According to PubChem BioAssay (NCI):
About 83,000 compounds went through this panel and 20% of them were active in at least one assay; those are over-represented in the sample as a whole.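 Single-dose data. Exposure time 48 hours. Values below 10 considered active.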 Active and inactive are the calls of the source.

These molecules were tested on T-47D breast (assay: NCI-60 one-dose screen, 48 h (100 = growth as untreated, 0 = no growth, -100 = all killed)). Conditions: 10 µM unless noted.

SMILES	growth
O=C(OCc1ccccc1)n1nnc2ccccc21	106% (inactive)
COC1(OC)C2(Cl)C(Cl)=C(Cl)C1(Cl)C1COCC12 (stereo not given)	96.2% (inactive)
CCOC(=O)CO	97.7% (inactive)
COc1cc(C(=O)NC(=S)NCc2ccncc2)cc(OC)c1OC	83.2% (inactive)
Nc1ncnc2c1ncn2C1OC(CO)C2OC21 (stereo not given)	84.7% (inactive)
CC(C)(C)[Si](C)(C)OCC1OC(n2cnc3c(N)ncnc32)CC1OS(C)(=O)=O (stereo not given)	97.8% (inactive)
Cc1ccc(C)c(CCO)c1	103% (inactive)
CC(=O)CSc1ncnc2nc[nH]c12	82% (inactive)
CCOC(OCC)C(=O)c1ccccc1	103% (inactive)
CCCCCCCCCCCCCCCCOc1ccccc1NC(=O)CC(C)=O	111% (inactive)
CC1(c2ccccc2)CO1 (stereo not given)	109% (inactive)
Cc1ccc(C)c(CN(C)C)c1O	120% (inactive)
O=Cc1ccc(O)c(O)c1	83.2% (inactive)
Cc1nc(C)c(C(=O)O)cc1C(=O)O	122% (inactive)
CCN(CC)CCCC(C)NC(=S)N/N=C(\C)c1ccccn1 (stereo not given)	56.7% (inactive)
COc1ccc(-c2csc(NC(=O)Nc3nc(-c4ccc(OC)cc4)cs3)n2)cc1	56.5% (inactive)
NC(CSSCC(N)C(=O)O)C(=O)O (stereo not given)	54.7% (inactive)
Cc1cc(Cc2ccccc2)c(O)c(Cc2ccccc2)c1	85.3% (inactive)

SMILES	growth
NNc1ncnc2nc[nH]c12	62.2% (inactive)
CCCOCc1cn[nH]n1	105% (inactive)
Cc1ccc(O)c(N)c1	92.8% (inactive)
CC(C)(C)NCCC(O)c1cc(C(F)(F)F)nc2c(C(F)(F)F)cccc12 (stereo not given)	86.8% (inactive)
CC1CC2C3CCC4=CC(=O)CCC4(C)C3CCC2(C)C1(O)C(=O)CO (stereo not given)	103% (inactive)
c1cc(CNCCNCc2ccncc2)ccn1	91.4% (inactive)
CC(C)Sc1ncnc2nc[nH]c12	100% (inactive)
Cc1cc2nc(C)c(C)nc2cc1C	99.5% (inactive)
NNC(=O)CCCCl	100% (inactive)
COc1cccc(N=CNc2cccc(OC)c2)c1	92% (inactive)
Cc1c(Cl)cccc1NC(=S)NC(=O)c1ccccc1	64.8% (inactive)
Cc1[nH]c(=S)[nH]c(=O)c1C	115% (inactive)
COc1cc(-c2ccc(NC(=O)CC(C)=O)c(OC)c2)ccc1NC(=O)CC(C)=O	108% (inactive)
Clc1ncnc2nc[nH]c12	90.7% (inactive)
CN(C)c1ncnc2c1cnn2C	88.2% (inactive)
CC1CC(C)S(=O)(=O)C1 (stereo not given)	109% (inactive)
Cc1cc(C(=O)NN)c(C#N)c(=O)[nH]1	96.3% (inactive)
